Assay outcomes (PubChem BioAssay)
Sm TGR block: S. mansoni TGR enzyme inhibition; Q962Y6; purified TGR, DTNB reduction, TNB absorbance 405 nm; Potency, µM (titrated, usually from 114 µM), for inactives: at the top dose activity change, negative = inhibition, actives largely listed as inhibitors; hit rate 3% among 360,000; further: potency means the concentration at half of the fitted maximal effect; nearly all actives have a fitted effect of over 60% in size
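Kinetic colorimetric format: TGR-catalysed, NADPH-driven DTNB reduction monitored via TNB absorbance. Enzyme dispensed at 20 nM; compound exposure 15 min at room temperature before reaction start.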
Giardia FBPA inh: inhibitors of Giardia lamblia fructose-1,6-bisphosphate aldolase. A8B2U2. purified Giardia FBPA. Potency, µM (doses to about 59.6 µM), inactives show at the top dose activity, negative = inhibition, most hits filed as inhibitors. hit rate 0.71% among 290,000. AID 2451; further: potency means the concentration at half of the fitted maximal effect; nearly all actives have a fitted effect of over 55% in size
Target sequence (A8B2U2 whole entry, looked up): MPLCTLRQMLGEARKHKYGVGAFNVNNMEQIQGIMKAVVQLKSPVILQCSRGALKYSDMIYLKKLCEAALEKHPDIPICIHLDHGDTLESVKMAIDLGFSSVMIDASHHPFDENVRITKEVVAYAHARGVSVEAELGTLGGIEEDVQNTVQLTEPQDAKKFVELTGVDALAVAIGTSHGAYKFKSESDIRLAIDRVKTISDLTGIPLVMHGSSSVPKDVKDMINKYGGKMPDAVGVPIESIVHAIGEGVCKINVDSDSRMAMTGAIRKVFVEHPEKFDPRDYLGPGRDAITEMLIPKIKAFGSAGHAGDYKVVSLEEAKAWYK
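Giardia FBPA (40 nM reagent) was preincubated 10 min at RT with compound (up to 57.5 uM final), then substrate plus GAPDH/TPI/NAD/arsenate coupling system with diaphorase/resazurin was added; resorufin fluorescence (525/598 nm) was read after 20 min.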
RE007 growth inh: less growth of the S. pombe RE007 Vpr strain. Potency, µM (titrated, usually from 92.2 µM), for the others: at the top dose activity change, negative = less growth, usual class: inhibitors. AID 651644. hit rate 0.21% among 360,000. S. pombe RE007 Vpr strain, BacTiter-Glo ATP luminescence, 24 h; active means well fitted falling curve with a large enough effect; inconclusive means small, poorly fitted or top-dose-only effect; inactive means no such curve, though single readings can be large or run the other way; further: potency means the concentration at half of the fitted maximal effect; nearly all actives have a fitted effect of over 50% in size
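Fission yeast RE007 carrying one integrated HIV-1 vpr copy, seeded at OD 0.01 in PMG+AL medium with 23 nL pinned compound. Grown 24 h at 30 degrees; viability read by BacTiter-Glo luminescence after 5 min.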
Tb PYK inh: T. brucei pyruvate kinase inhibition. Q57TT1. TbPYK enzyme, Kinase-Glo Plus ATP luminescence, 45 min. Potency, µM (series often up to 76.8 µM), without a hit: at the top dose activity, negative = inhibition, most hits filed as inhibitors. hit rate 0.12% among 410,000. AID 624173; further: potency means the concentration at half of the fitted maximal effect; nearly all actives have a fitted effect of over 50% in size
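Luminescence from Kinase-Glo Plus, added after a 45-minute room-temperature reaction, served as the end-point read-out. The enzyme and substrate were preincubated with compound before ADP (130 uM final) initiated turnover. Concentration-effect curves came from normalized qHTS data.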
HCMV antiviral: inhibitors of human cytomegalovirus; activity change, negative = inhibition, % at 57.5 µM; AID 1259415; HFF cells, HCMV-luciferase reporter, 72 h; stronger effect = lower value; hit rate 4.5% among 410,000; in the data active means activity change below about -60%; inconclusive means no clear call, values can overlap the other calls; inactive means above about -39%
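Luciferase read-out from HCMV-luciferase-infected HFFs (MOI 1 PFU/cell) 72 h post infection at 37C; compounds added after 16 h cell attachment; activity normalized between buffer-only basal and Salinomycin (10uM) inhibitor controls.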
FMDV inh: blocks foot and mouth disease virus. FMDV antiviral cell-based qHTS. hit rate 1.2% among 410,000. Potency, µM (doses to about 57.9 µM), for inactives: at the top dose activity change, negative = inhibition, most hits filed as inhibitors; calls by dose curve; tested in HEK293T cells; further: read-out not given here; potency means the concentration at half of the fitted maximal effect; nearly all actives have a fitted effect of over 45% in size
Numbers without * were called inactive; u = inconclusive; x = not tested or not shown; + = active, no number; [ ] = another dose, or the depositor's remark. Only some compounds are listed: those with a hit (about 7.7% of all), similar ones and a draw of the others. Unless noted, the call rests on the fitted dose curve; in most records, active means well fitted curve in the direction sought with a large enough effect; inconclusive means small, poorly fitted or top-dose-only effect, or another doubt; inactive means no such curve, though single readings can be large; an effect the other way counts as inactive or inconclusive. On the % scale 0 is the no-effect control and ±100 the full control effect.

SMILES	Sm TGR block	Giardia FBPA inh	RE007 growth inh	Tb PYK inh	HCMV antiviral	FMDV inh
COc1ccc(CCNC(=O)c2cc3c(=O)oc4ccc(C)cc4c3s2)cc1OC	5%	x	x	-4%	-1	-26%
COc1ccc(CNc2ccc(N3CCN(C(C)=O)CC3)cc2)cc1OC	x	x	x	-8%	-38	u
O=C1NC(=O)C(=Cc2cccc(OCCOc3ccccc3)c2)C(=O)N1	11µM*	-6%	-14%	u	104	1%
C[n+]1c2n(c3ccccc31)N=C(c1ccc(Br)cc1)CS2	-5%	6%	u	-5%	-2	u
COC(=O)C1=C(C)NC(=O)C1(NC(=O)c1ccc(Cl)cc1)C(F)(F)F (centres undefined)	9%	x	x	-9%	-1	-3%
COc1ccccc1C(CNC(=O)c1ccco1)N1CCCC1 (centres undefined)	-18%	x	-4%	0%	0	15%
CC(C)NCC(O)COc1ccccc1-n1cccc1 (centres undefined)	x	x	x	1%	x	x
COc1ccc(C)cc1NC(=O)C(=O)NCCc1csc(-c2ccc(C)cc2)n1	9%	x	x	-1%	80	-4%
CCC(C)NC(=O)CSc1nc2cc(S(=O)(=O)N3CCOCC3)ccc2n1CC (centres undefined)	-2%	x	1%	1%	34	-8%
COc1ccc(-c2cn(-c3ccccc3)c3[n+]2CCS3)cc1	-1%	2%	-12%	-5%	-100*	u
CC1CCc2nc(NC(=O)c3ccco3)sc2C1 (centres undefined)	-3%	-3%	u	1%	-78*	-90%
Cc1cccc(N2CCN(C(=O)c3c(C)nn(Cc4ccccc4Cl)c3C)CC2)c1C	-6%	-12%	2%	-11%	u	35µM*
O=C(Nc1nnc(C2CC2)s1)C1Cc2ccccc2CN1C(=O)c1ccco1 (centres undefined)	13µM*	-19%	-14%	-25%	14	-5%
CC(=O)c1ccc2noc(-c3ccc(F)cc3)c2c1	u	-1%	-7%	-20%	u	0%
N#Cc1c(F)cccc1NCc1cccnc1	-2%	17%	-5%	1%	7	-17%
CC1C/C(=C/c2cccn2C)C(=O)/C(=C/c2cccn2C)C1 (centres undefined)	0%	-26%	u	0%	-11	u
CCn1nc(C(=O)OCC(=O)N2CCc3ccccc32)c2ccccc2c1=O	20µM*	15%	18%	-1%	61	2%
O=C(C1=C[C@@H](c2ccccc2)C[C@@H](OCc2ccc(CO)cc2)O1)N1CCOCC1	45µM*	7%	4%	-5%	0	-9%
COc1cc(CNc2ccc3c(c2)CCC3)cc(OC)c1O	0.32µM*	u	13%	-4%	44	39%
Cc1cccc(OCC(=O)Nc2ccc3c(c2)nc(CCN2CCN(c4ccccn4)CC2)n3C)c1	-6%	-1%	4%	-1%	+	32µM*
O=C(Nc1ccc(C(=O)N2CCOCC2)cc1)c1cnn2c(C(F)F)cc(-c3ccccc3)nc12	3%	3%	3%	2%	39	0%
COC(=O)[C@H](CC(C)C)NS(=O)(=O)N(Cc1ccccc1)[C@@H](CC(C)C)C(=O)OC	-3%	x	-5%	-1%	25	-18%
O=C(Nc1nc2cc3c(cc2s1)OCO3)c1ccco1	-18%	15%	u	-10%	0	-75%
CC1=C/C(=N\N=C2\NC(=O)C(CC(=O)Nc3ccccc3F)S2)CC(C)(C)C1 (centres undefined)	4%	4%	1%	-1%	-65*	-17%
O=C(Cn1c(=O)oc2ccccc21)N(Cc1ccccc1)C1CCS(=O)(=O)C1 (centres undefined)	12%[11.4 µM]	1%	-8%	u	-101*	-15%
SMILES	Sm TGR block	Giardia FBPA inh	RE007 growth inh	Tb PYK inh	HCMV antiviral	FMDV inh
C=CCN1C(c2ccc(Br)cc2)=CS/C1=C(/C#N)c1nnc(N2CCOCC2)n1-c1ccccc1	-5%	-5%	-8%	3%	-80*	u
CC(=O)Nc1ccc(N/C(C)=C/C(=O)c2cccnc2)cc1	5%	3%	-16%	12%	-61*	10%
O=C(c1ccc(NS(=O)(=O)c2cccc(F)c2)cc1)N1CCCCC1	2%	x	19%	-1%	-73*	-8%
CCCN1CCN(CCCNC(=O)c2cc3c(Cl)nc4ccccc4c3s2)CC1	-2%	x	x	-4%	-80*	-20%
COc1ccc2c(c1)/C(=C\c1cccc(/C=C3/C(=O)Nc4ccc(OC)cc43)n1)C(=O)N2	x	x	5%	0%	-98*	7.1µM*
Cc1ccc(N(C(=O)c2snc(C(N)=O)c2N)C(C(=O)NCCC(C)C)c2ccco2)cc1 (centres undefined)	-8%	-8%	-4%	1%	-63*	-21%
COc1ccc2c(c1)C(C)=CC(C)(C)N2S(=O)(=O)c1ccc(NC(C)=O)cc1	12%	2%	5%	10%	-90*	-27%
CCOC(=O)C1(Cc2ccc(Cl)cc2)CCN(CCCn2cccn2)CC1	-2%	0%	8%	1%	-62*	u
Cc1cccc(NC(=O)c2sc(-n3nc(C)c(CCC(C)C)c3C)nc2C)c1	3%	x	x	-3%	-20	-14%
CC(=O)Nc1ccc2c(c1)-c1ccc(F)cc1C2	x	x	u	-17%	40	-12%
COc1ccc(NC(=O)CCOc2cc(C)ccc2C)cc1S(=O)(=O)N1CCCCC1	x	x	9%	0%	-62*	u
N#Cc1cc2c([nH]c1=S)CCCC2	0%	-8%	86%	5.6µM*	-37	-9%
CCOC(=O)C1=C(N)OC(CCl)=C(C#N)C1c1ccsc1 (centres undefined)	13µM*	-8%	4%	-3%	-30	u
CC[n+]1c(/C=C(\C)OC)sc2ccccc21	21%	-16%	-3%	-6%	-18	1%
Cc1ccc(C)c(NC(=O)c2cc(-c3cc(C)c(C)cc3O)n[nH]2)c1	29%	2%	10%	4%	-78*	46%
COc1cccc(Nc2nc(N)c([N+](=O)[O-])c(NCc3ccccc3)n2)c1	9%	-5%	30%	4%	u	u
CN(CC(=O)Nc1ccccc1Cl)C(=O)COC(=O)c1nc(Cl)c(Cl)c(Cl)c1Cl	18µM*	-19%	-3%	-14%	55	u
COc1cc(C)c(CN2CCc3nnc(C(C)NC(=O)c4cc(F)ccc4F)n3CC2)cc1C (centres undefined)	x	x	x	x	x	-16%
Cc1ccc(CCC(=O)Nc2cc(Cl)ccc2Cl)o1	-25%	-5%	1%	-16%	-97*	4%
Cc1ccc2cccc(OC(=O)c3cccnc3Oc3ccccc3)c2n1	x	x	x	x	19	x
